High-throughput results from PubChem.
This is a sample that favours compounds with a hit; in the whole collection about 3.8% have one here.
Mtb FBA inh: inhibitors of M. tuberculosis fructose-bisphosphate aldolase | 360,000 compounds, 2.3% hits | AID 588726 | inhibition, % at 1 µM | P9WQA3 | purified M. tuberculosis FBA, fluorescence read-out
Target sequence (P9WQA3 whole entry, looked up): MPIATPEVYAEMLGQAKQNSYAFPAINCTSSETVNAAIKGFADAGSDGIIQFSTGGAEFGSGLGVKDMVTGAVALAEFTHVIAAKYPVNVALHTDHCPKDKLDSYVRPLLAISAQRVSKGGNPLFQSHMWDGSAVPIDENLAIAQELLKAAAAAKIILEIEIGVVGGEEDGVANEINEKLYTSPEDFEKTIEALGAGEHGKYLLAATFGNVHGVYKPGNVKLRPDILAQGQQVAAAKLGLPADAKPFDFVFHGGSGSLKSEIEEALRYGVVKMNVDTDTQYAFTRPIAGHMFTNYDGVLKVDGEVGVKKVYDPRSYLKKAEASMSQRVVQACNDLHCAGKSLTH
Mtb hypoxia inh: reduces hypoxia-regulated biosensor signal in M. tuberculosis; M. tuberculosis hypoxia-regulated fluorescent reporter, fluorescence; fluorescence inhibition, % (no concentration beside the values); 300,000 compounds, 0.1% hits; AID 1159583; in the data active = fluorescence inhibition mostly above about 23%, no sharp cut-off; inactive = mostly below about 17%
PrP 5UTR inh: inhibition of PrP 5' UTR reporter expression | AID 488862 | inhibition, % (test concentration not listed) | 340,000 compounds, 0.35% hits | cell-based PrP 5' UTR mRNA reporter, plate reader; in the data active = inhibition above about 52%
PrPC TRFRET: cell surface PrPC inhibition, primary TR-FRET screen; P04156; TR-FRET read-out; inhibition, % at 13.8 µM; 370,000 compounds, 0.43% hits; AID 720596; in the data active = inhibition above about 24%
Y pestis TopoI: inhibitors of Yersinia pestis topoisomerase I | Y. pestis Topo-I cleavage product accumulation, plate reader | activity, % at 10 µM | 360,000 compounds, 0.064% hits | AID 504884; in the data active = activity above about 50%, passing the limit was not always enough
GDH-TPI counter-1: GDH-TPI coupled enzyme inhibition counter-screen. inhibition, % at 4.8 µM. 360,000 compounds, 1.2% hits. GDH-TPI coupled enzyme counterscreen, NADH absorbance; in the data active = inhibition above about 30%
Mtb FBA inh conf: confirmation of M. tuberculosis fructose-bisphosphate aldolase inhibitors; shares compounds with Mtb FBA inh; purified M. tuberculosis FBA, fluorescence read-out; inhibition, % at 1 µM; 5,600 compounds, 78% hits
GDH-TPI counter-2: GDH-TPI inhibition counter-screen for FBA inhibitors; shares compounds with Mtb FBA inh; GDH-TPI coupled enzyme counterscreen, fluorescence; inhibition, % at 1 µM; 5,600 compounds, 81% hits; in the data active = inhibition above about 10%
Hits are given with their value; – = inactive; · = not tested or not shown; + = active, no number. Rule as the data show it, unless noted: active = inhibition above about 27%; inactive = the rest.

SMILES | Mtb FBA inh | Mtb hypoxia inh | PrP 5UTR inh | PrPC TRFRET | Y pestis TopoI | GDH-TPI counter-1 | Mtb FBA inh conf | GDH-TPI counter-2
COC(=O)C1=C(C(=O)OC)C2N(C)c3ccccc3[C@@]23CC(C(=O)OC)N(C(=O)C2CCC2)C3=N1 (stereo partly specified) | · | – | · | · | · | · | · | ·
CCC(C(=O)N1CCN(Cc2ccc3c(c2)OCO3)CC1)n1c(=O)[nH]c2ccccc2c1=O (stereo unspecified) | 32.7 | – | – | – | – | – | 123.7 | 108.7
COc1ccc(CC2CN3C(=NCC3C(C)C)N2CC(C)NC(=O)c2ccc(C)c(Br)c2)cc1 (stereo unspecified) | · | – | · | · | · | · | · | ·
CCOc1cc2c(C#N)c(N3CCCCC3)nc(N)c2c(N)n1 | 28 | – | · | – | – | – | 84 | 53
COc1ccc(-c2cc(C(F)F)nc(-n3nc(C)cc3C)n2)cc1 | 52 | – | – | – | – | – | 63 | 44
CCOC(=O)[C@]12Cc3cc(OC)ccc3[C@H]1N(C)C(=O)c1ccccc12 | · | · | · | – | · | · | · | ·
CCN(CC)CCNc1cc(C)c(C#N)c2nc3ccccc3n12 | 86 | · | – | – | – | – | – | 16
C[C@@]12C(=O)N(c3cccc(F)c3)C(=O)N1C1c3ccccc3OCC1C2c1ccccc1 (stereo partly specified) | · | – | · | · | · | · | · | ·
Cc1cc(OCC(=O)NCc2cccnc2)c2c(C)c(C)c(=O)oc2c1 | 30 | – | – | – | – | – | 140 | 122
CC1=C(C(=O)N2CCOCC2)C(c2ccccc2F)C2=C(CC(C)(C)CC2=O)N1 (stereo unspecified) | 55 | – | – | – | – | – | 84 | 73
COC(=O)C1=CN(Cc2ccc(C)cc2)C=C(C(=O)OC)C1c1ccc(F)c(F)c1 | – | – | – | – | – | – | · | ·
CCOC(=O)Cc1c(C)nc2cc(-c3ccc(Cl)cc3)[nH]n2c1=O | – | – | – | – | – | – | · | ·
CCn1c(=O)c2cc(C(=O)N(C)CC(OC)OC)sc2c2ccccc21 | 35 | – | – | – | – | – | + | +
COc1cc(OC)cc(-c2c(-c3cccs3)c3cc(-c4ccc(OC)c(OC)c4)ccc3n2C)c1 | 32 | – | – | – | – | – | + | 170
Cc1ccc(NC(=O)c2nc[nH]c2C(=O)NC(C)C(=O)OC(C)(C)C)cc1 (stereo unspecified) | · | – | · | · | · | · | · | ·
COc1ccc2[nH]c(-c3ccccc3)cc2c1 | 100 | – | – | – | – | – | 91 | 71
COCCn1c(=N)c(C(=O)NCCc2ccc(OC)cc2)cc2c(=O)n3cccc(C)c3nc21 | – | – | – | – | – | – | · | ·
CCC(C)C(C(=O)N1CCNCC1)n1cc(CCCN=C(N)N)nn1 (stereo unspecified) | · | – | · | · | · | · | · | ·
c1ccc(-c2nc3ccccn3c2-c2ccccc2)cc1 | 29 | – | – | – | – | – | – | –
CCCOc1ccc2c3c(c(=O)oc2c1)CCCC3 | 60 | · | – | – | – | – | 97 | 76
Cc1ccc(S(=O)(=O)Nc2ccccc2C(=O)NCc2cccnc2)cc1 | 51 | – | – | – | – | – | 59 | 48
CCOC(=O)CC(=O)CSc1nc(-c2cccnc2)ccc1C#N | 38 | – | – | – | – | – | + | +
Cc1cc(C)c(C(O)c2ncc(-c3cccc4ccccc34)[nH]2)c(C)c1 (stereo unspecified) | 57 | · | · | – | – | – | 89 | 69
O=C(NN=Cc1cccc([N+](=O)[O-])c1)C1CC(=O)N(c2ccc(F)cc2)C1 (stereo unspecified) | · | – | · | · | · | · | · | ·
O=C(C=Cc1ccc(O)cc1)OCc1occc(=O)c1OC1OC(CO)C(O)C(O)C1O (stereo unspecified) | · | – | · | · | · | · | · | ·
SMILES | Mtb FBA inh | Mtb hypoxia inh | PrP 5UTR inh | PrPC TRFRET | Y pestis TopoI | GDH-TPI counter-1 | Mtb FBA inh conf | GDH-TPI counter-2
CCCOc1ccc(CCC(=O)NN=Cc2ccc([N+](=O)[O-])o2)cc1 | · | – | · | · | · | · | · | ·
CCC1=C(OC(=O)N(CC)CC)N2C(=O)OC(=NCC3CC3)[C@]2(Cc2ccccc2)C2C1=CCC1C(=O)NC(=O)C12 (stereo partly specified) | · | – | · | · | · | · | · | ·
C=C[C@]12CN(C)C3C4COC(CC41)[C@]1(C(=O)Nc4ccccc41)C32 (stereo partly specified) | · | – | · | · | · | · | · | ·
CCOC(=O)c1nc(N)c(C(=O)OCC)[nH]1 | 59 | · | – | – | – | – | 198 | 166
COc1ccc(-c2c(-c3ccccc3)n(C)c3ccccc23)cc1 | 41 | – | – | – | – | – | – | –
COc1ccc(OC)c(/C=N/NC(=O)CSc2cc(C)nc3c(OC)cccc23)c1 | 30 | · | – | – | – | – | 50 | 35
O=c1c2ccccc2nc2n1CCCN2 | 70 | – | – | – | – | – | + | +
C=C(Cl)COc1cc(C)cc2oc(=O)cc(CC)c12 | 32 | · | – | – | – | – | 146 | 118
COc1ccc2[nH]c3c(=O)n4c(nc3c2c1)SCCC4 | 71 | – | – | – | – | – | 103 | 88
Cc1ccc(S(=O)(=O)N(CC(=O)NN=Cc2ccco2)c2cc(Cl)cc(Cl)c2)cc1 | · | – | · | · | · | · | · | ·
COc1ccc(/C=C/C(=O)NC(=S)Nc2ccc(S(N)(=O)=O)cc2)cc1 | – | – | – | – | – | – | · | ·
NC(=O)CCn1c2ccccc2c2ccccc21 | – | – | – | – | – | – | · | ·
O=C(O)c1ccc(Nc2nc3ccccc3nc2NS(=O)(=O)c2ccc(F)cc2)cc1 | 46 | – | – | – | – | 33 | + | 156
COc1ccc(S(=O)(=O)N(CC(=O)NC2CC3CCC2C3)c2ccccc2OC)cc1 (stereo unspecified) | – | – | – | – | – | – | · | ·
COc1cccc(/C=C2\SC(=S)N(NC(=O)c3ccncc3)C2=O)c1 | – | – | – | – | – | – | · | ·
COC(=O)c1cc(COc2ccc3c(c2)oc(=O)c2ccccc23)c(C)o1 | 32 | · | – | – | – | – | 107 | 81
COC(=O)c1cc(=O)n2c(-c3ccccc3)csc2n1 | – | · | – | – | – | – | · | ·
Cc1ccc(CNC(=O)CN(C(=O)C2(C)CC(=O)N=C3C=CC=CN32)c2cc(C)ccc2C)cc1 (stereo unspecified) | 91 | – | – | – | – | – | + | +
C=CCOC(=O)COc1ccc2c(C)c(C)c(=O)oc2c1C | 58.0 | – | – | – | – | – | 32.3 | 34.1
O=C(N/N=C/c1ccc2c(c1)OCO2)c1sc2cc(Cl)ccc2c1Cl | – | · | – | – | – | – | · | ·
Cc1ccc(-c2nnc(-c3cccs3)o2)cc1 | 54 | – | – | – | – | – | 61 | 49
COc1ccc(-c2oc3ccc(N4CCOCC4)cc3c2C#CCO)cc1 | 33 | · | – | – | – | 47 | 48 | 35
O=C(Nc1ccc(O)c(C(=O)O)c1)Oc1ccccc1 | 73.5 | – | – | – | – | – | 137.5 | 98.5
CC1CCN(c2oc(-c3ccc(F)cc3)nc2C#N)CC1 | 97 | – | – | – | – | – | – | –
Cc1cc(C)c([C@@H]2C[C@H]3CN(C4CCCC4)C(=O)[C@]34CCCN24)c(-n2cccn2)c1 | – | – | – | – | – | – | · | ·
Cc1ccc2nc(NCCNC(=O)c3ccccc3)c(C#N)cc2c1 | 48 | – | – | – | – | – | 189 | 144
Cc1cc(C)c2c(N)c(C(=O)Nc3ccccc3F)sc2n1 | – | – | – | – | – | – | · | ·
Cc1ccc(C2NC(=O)c3c(sc4c3CCN(C)C4)N2)o1 (stereo unspecified) | – | – | – | – | – | – | · | ·
